Sampled rows, rich in hits. Any-hit rate of the full collection: about 17%.
DT40 TDP1 no CPT – qHTS for Inhibitors of human tyrosyl-DNA phosphodiesterase 1 (TDP1): qHTS in cells in absence of CPT | AID 686978, 2013 | Potency, µM (series often up to 46.2 µM), inactives show at the highest dose activity change, negative = growth inhibition, usual class: inhibitors | 420,000 compounds, 15% hits | DT40 Tdp1-/- hTDP1 cells, no CPT, ATP luminescence, 48 h; also: % is scaled to controls: 0 for no effect and ±100 for the full control effect; nearly all actives have a fitted effect of over 55% in size
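Compound effects on proliferation are scored in DT40 Tdp1-/-;hTDP1 cells in the absence of CPT. ATP levels (CellTiter-Glo luminescence) are recorded after a ≥48 hr, 37 °C incubation.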
TDP1 inh – inhibitors of human tyrosyl-DNA phosphodiesterase TDP1; AID 485290; Q9NUW8; 350,000 compounds, 0.28% hits; recombinant TDP1, AlphaScreen DNA substrate cleavage; Potency, µM (doses to about 130 µM), without a hit: at the highest dose activity change, negative = inhibition, actives largely listed as inhibitors; also: % is scaled to controls: 0 for no effect and ±100 for the full control effect; nearly all actives have a fitted effect of over 40% in size
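Signal: AlphaScreen proximity between streptavidin donor and anti-FITC acceptor beads on intact substrate. Reaction: Tdp1 1 nM, substrate 15 nM final, 5 min RT after 15 min compound preincubation.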
ClpP mod – qHTS Assay for Activators of ClpP | ATP-dependent Clp protease proteolytic subunit (Bacillus subtilis (strain 168)), P80244 | purified B. subtilis ClpP, FRET peptide cleavage, 20 min | Potency, µM (highest dose often 57.5 µM), without a hit: at the top dose activity change, negative = active | 340,000 compounds, 1.9% hits; active = well fitted falling curve with a large enough effect; inconclusive = small, poorly fitted or top-dose-only effect; inactive = no such curve, though single readings can be large or run the other way; also: the source files actives as falling curves though it sought activators and does not explain the sign; nearly all actives have a fitted effect of over 65% in size
Target sequence (P80244 whole entry, looked up): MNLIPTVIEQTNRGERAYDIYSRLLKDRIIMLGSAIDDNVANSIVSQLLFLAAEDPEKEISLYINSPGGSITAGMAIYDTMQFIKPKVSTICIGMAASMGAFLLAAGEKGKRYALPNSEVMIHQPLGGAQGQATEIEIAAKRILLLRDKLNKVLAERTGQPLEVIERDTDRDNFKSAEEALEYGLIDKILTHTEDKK
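Buffer: 100 mM Tris/HCl pH8, 100 mM KCl, 0.05% low protease BSA, 2.5% glycerol, 0.01% Tween-20. ClpP 10 microg/mL final; 20 min RT; delta FRET normalized to ADEP and DMSO controls.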
TDP1 cell CPT – DT40-hTDP1 cell growth loss with CPT; chicken DT40 Tdp1-/-;hTDP1 cells + 20 nM CPT, ATP luminescence, 48 h; Potency, µM (doses to about 46.2 µM), inactives show at the highest dose activity change, negative = growth inhibition, usual class: inhibitors; 420,000 compounds, 12% hits; also: % is scaled to controls: 0 for no effect and ±100 for the full control effect; nearly all actives have a fitted effect of over 55% in size
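Chicken DT40 Tdp1-/- cells stably complemented with human TDP1 were seeded at 400 cells/well in medium containing 20 nM camptothecin, exposed to pin-transferred compounds, and grown at 37 °C for at least 48 hr. Viability was read as ATP luminescence.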
Active calls of the source: *; ? = inconclusive; . = not tested or not shown; ! = a repeat was not active; [ ] = dose if it differs, or a comment. Unless noted, calls follow the shape of the dose curve; as a rule, active = well fitted curve in the direction sought with a large enough effect; inconclusive = small, poorly fitted or top-dose-only effect, or another doubt; inactive = no such curve, though single readings can be large; an effect the other way counts as inactive or inconclusive. Potency is read from the fitted curve at half-maximal effect.

SMILES	DT40 TDP1 no CPT	TDP1 inh	ClpP mod	TDP1 cell CPT
Cc1ccccc1OCC(=O)Nc1ccncc1	16µM*	5%	-3%	?
CN1CCc2c(sc3c2C(=O)NC(c2ccc(-c4ccc(Cl)cc4)o2)N3)C1 (stereo not given)	?	6%	.	?
COc1ccc(CNc2ncccn2)cc1OC	-2%	3%	.	-3%
O=C(c1ccccc1NS(=O)(=O)c1ccc(F)cc1F)N1CCCCC1	-28%	0%	.	-2%
CCn1nc(C)c(Br)c1Nc1ccc(Br)cc1	-14%	2%	.	0%
O=C(c1ccco1)N1CCC2(CC1)CN(c1cccc(-c3ccccc3)c1)C2	13µM*	.	.	23µM*
CC(=O)Cn1nnc2sc(-c3ccccc3)cc2c1=O	6%	6%	?	-15%
Cc1ccc(S(=O)(=O)NC(=O)Cn2nnc(-c3ccccc3)c2COc2ccc3ccccc3c2)cc1	-5%	.	6%	0%
OCC1OC(c2ccccc2)OC2COC(c3ccccc3)OC12 (stereo not given)	-19%	.	0%	-2%
CN1c2ccccc2Sc2cc(N)ccc21	16µM*	.	.	-23%
Cc1ccc(OCC(=O)Nc2cccc(OCc3cc(=O)n4cccc(C)c4n3)c2)cc1C	18µM*	3%	-29%	15µM*
COc1ccc2cc(S(=O)(=O)NC3CC(C)(C)NC(C)(C)C3)ccc2c1	-20%	4%	28µM*	-28%
CCOC(=O)c1[nH]c2ccc(Br)cc2c1NC(=O)CCN1CCCCC1	.	2%	.	.
CCCN1CCC(=O)N([C@H](CSc2ccccc2)c2ccccc2)CC1	18µM*	.	-5%	13µM*
COc1cccc(OCc2nnc(SCC(=O)NCc3ccco3)n2C)c1	-1%	0%	1%	-2%
CCOc1ccc(C(=O)N/N=C/c2cccc3cccnc23)cc1	9.2µM*	11%	0%	10µM*
O=C(NCc1cccc(Cl)c1)c1ccc(-n2cncn2)c2ccoc12	?	.	-23%	16µM*
O=C(NCc1ccccc1CN1CCCC1)c1ccc(S(=O)(=O)Nc2ccccc2)cc1	13µM*	.	-3%	21µM*
COc1ccc(N2CCN(c3ncnc4scc(-c5ccccc5)c34)CC2)cc1	16µM*	.	.	-15%
Cc1ccc(S(=O)(=O)N2CCCCC2)cc1NC(=O)c1cc2ccccc2o1	?	0%	-11%	?
COc1ccc(/C=N/Nc2nnc(C)n2N)cc1OC	-21%	7%	29%	-29%
Cc1cc(C)cc(OCC(=O)N(Cc2ccccc2)C2CCS(=O)(=O)C2)c1 (stereo not given)	-11%	1%	0%	7%
CN(C)c1ccc(/C=C(\Cl)c2nc3ccccc3s2)cc1	21µM*	-3%	1%	16µM*
CCc1c(C#N)c(SCCC(=O)Nc2ccc(OC)cc2)nc2c1C(=O)CC(C)(C)C2	?	5%	-3%	-24%
O=C1CC2C(CC(OC(=O)c3ccc(-c4ccccc4)cc3)C2CO)O1 (stereo not given)	?	1%	?	-5%
Cc1ncc2c(c1CNC(=O)/C=C/c1cccs1)CCN(C(=O)C1CCCO1)C2 (stereo not given)	15%	.	.	-2%[9.04 µM]
CCn1c(O)c(N=NC(=S)NCC2CCCO2)c2ccccc21 (stereo not given)	9.2µM*	5%	0%	13µM*
NC(=S)N/N=C1/CCSc2ccc3ccccc3c21	2.6µM*	8%	.	3.7µM*
COC(=O)c1ccc(C2C(C(=O)c3cc4ccccc4o3)=C(O)C(=O)N2c2cc(C)on2)cc1 (stereo not given)	-18%	6%	.	-11%
